Source: PubChem BioAssay AID488857 (Sanford-Burnham Center for Chemical Genomics, 2010)
About 560 (40%) of roughly 1,400 compounds were called active. So high a share suggests a set chosen from earlier hits. The list shows a part of the results. Values without a mark were called inactive.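 Rule for the calls: active = mean inhibition over duplicate tests at 10 µM above 50%; inactive = the rest.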

experiment: ASC/caspase-1 reporter retest in S. cerevisiae at one dose, specificity check for NALP1 project (AID 488857); conditions: S. cerevisiae ASC/Caspase-1, beta-galactosidase luminescence, 24 h; at 10 µM; hits give high values

Structure (SMILES)	inhibition
c1ccc(CCNc2nc(-c3cccnc3)cs2)cc1	45%
CCCCCCOc1ccc(N2C(=O)CC(N3CCC(C(=O)OCC)CC3)C2=O)cc1 (configuration not stated)	45.4%
CCOC(=O)c1c(C)[nH]c(N=Nc2cccc(C)c2)c1C	46.2%
Cc1cc(C)c(S(=O)(=O)N(CC(=O)O)CC(=O)O)c(C)c1	46%
O=C(NC(Nc1nc2ccc([N+](=O)[O-])cc2s1)(C(F)(F)F)C(F)(F)F)c1ccccc1Cl	100% (active)
Cc1cc(Br)ccc1OCCCCN1CCC(C)CC1	60.4% (active)
N=c1n(CC(=O)c2ccc([N+](=O)[O-])cc2)c2ccccc2n1Cc1ccccc1Cl	28.8%
C=C(C)C1CC=C(C)/C(=N/NC(=O)c2ccoc2C)C1 (configuration not stated)	36.6%
CCN(CC)c1ccc(NC(=O)Cn2cc3c(n2)CCC(C)C3)c(C)c1 (configuration not stated)	51.1% (active)
O=C(Nc1nc(-c2ccncc2)cs1)c1ccc(S(=O)(=O)N2CCOCC2)cc1	39.9%
CCOC(=O)C1CCCN(C2CC(=O)N(c3cccc(C(F)(F)F)c3)C2=O)C1 (configuration not stated)	42.8%
O=C(/C=C/c1ccccc1)N1CCC(c2ccccc2)C1 (configuration not stated)	62.6% (active)
COc1cc(C)ccc1OCCOCCOc1ccc([N+](=O)[O-])cc1	65.2% (active)
O=C(CCl)Nc1cc(-c2ccccc2)nn1-c1ccccc1	78.5% (active)
CCCCCCCCCCCCCCCC[n+]1ccc(C(N)=O)cc1	80.4% (active)
CC1CC1C(=O)Nc1nc(-c2ccccc2)cs1 (configuration not stated)	68.5% (active)
COc1ccc(OC)c(S(=O)(=O)Nc2ccc(O)c3ccccc23)c1	28.8%
COc1ccccc1C(C[N+](=O)[O-])c1c(N)n(C)c(=O)n(C)c1=O (configuration not stated)	99.8% (active)
O=C(CCl)NC(=O)NC12CC3CC(CC(C3)C1)C2	59.9% (active)
Cc1cccc(OCCCSc2nc3ccc(C)cc3[nH]2)c1	83.2% (active)
Cc1nc2cc(C(=O)NCc3ccc4c(c3)OCO4)ccc2n1-c1ccc(Br)cc1	58.9% (active)
O=C(Nc1cccc(O)c1)c1noc2c1CCc1ccccc1-2	87% (active)
O=C1C2C(C(=O)N1/N=C/c1cc(Br)cc([N+](=O)[O-])c1O)C1C=CC2C12CC2 (configuration not stated)	66.2% (active)
COC(=O)c1cc(=O)n(-c2c(Cl)cc(C(F)(F)F)cc2Cl)[nH]1	34.8%
COC(=O)c1ccc(C(=O)OC)c(NC(=O)CN2CCN(c3ccccc3OC)CC2)c1	49.2%
Cc1ccccc1-c1ccc(C(=O)Nc2cccc(F)c2)o1	56.5% (active)

Structure (SMILES)	inhibition
S=C(NCCc1ccccc1)Nc1ccc(Br)cc1	90.7% (active)
O=C(N/N=C/c1ccc2nccnc2c1)c1ccccc1O	36%
CC1CCCCC1NC(=O)/C(C#N)=C/c1ccccc1F (configuration not stated)	74.2% (active)
CC1=C(C)/C(=N\OS(=O)(=O)c2ccc(C)cc2)C=CC1=O	92.7% (active)
CC12CCC(C(=O)O)(C/C1=N\O)C2(C)C (configuration not stated)	21%
NNC(=S)NCc1cccnc1	37.2%
C=CCCCCc1nc2ccccc2c(=O)n1N	36.1%
O=C(CCC1CCCCC1)N1CCN(Cc2ccc3c(c2)OCO3)CC1	67% (active)
O=[N+]([O-])c1ccc(N2CCCCC2)cc1	39.5%
CC(C)c1ccc(N2C(=O)CC(Sc3ncn[nH]3)C2=O)cc1 (configuration not stated)	58.9% (active)
COC(=O)/C=C/C(=O)N1CCN(c2cccc(Cl)c2)CC1	62.8% (active)
COc1ccc(CC(C)N2CCN(Cc3ccccc3)CC2)c(OC)c1 (configuration not stated)	39.7%
CCC(=O)N(Cc1cc2c(C)ccc(C)c2[nH]c1=O)C1CCCCC1	36.8%
O=C(c1cccc([N+](=O)[O-])c1)n1nc(-c2ccccc2)nc1NCc1ccccc1	49.2%
COC(=O)Cn1nc(-c2ccccc2)c2ccccc21	99.4% (active)
CC1=CC(C)(C)Nc2ccc(OC(=O)C(C)N3C(=O)c4ccccc4C3=O)cc21 (configuration not stated)	39.1%
Cc1ccc(/C=N/NC(=O)c2ccc3nc[nH]c3c2)o1	47.4%
O=C(CN1C(=O)C2C3C=CC(C3)C2C1=O)NCCc1ccccc1 (configuration not stated)	23.8%
CCOC(=O)c1cc(-c2ccc(OC)cc2)nc2c1c(C)nn2CCC#N	49.6%
CCOC(=O)C1=Nc2ccccc2C1=[N+]=[N-]	46%
CCOC(=O)c1ccc(N2CCOCC2)c(NC(=O)COCC(=O)O)c1	9.9%
C#CCCCCCCC#CCN(C)C	33.6%
CN(C)/C=N/n1cnc2ccccc2c1=O	32%
CCN(CC)S(=O)(=O)c1cccc(C(=O)Oc2cccc(NC(=O)c3cccs3)c2)c1	35.9%
C/C(=N/NC(=O)c1nnn(-c2nonc2N)c1COc1ccccc1)c1ccc(O)cc1	27.6%
Cn1c(N)c(C(=O)COC(=O)C2(c3ccc(Cl)cc3)CCCC2)c(=O)n(C)c1=O	26.6%

Structure (SMILES)	inhibition
CN1CCc2cccc3c2[C@@H]1Cc1ccc(O)c(O)c1-3	67% (active)
CCOC(=O)/C=C/C(=O)Nc1nccs1	47.1%
Cc1ccc(F)cc1NCC(=O)Nc1ccc(Br)cc1	41.2%
Cc1ccc(S(=O)(=O)c2nc(C)oc2NCc2ccccc2)cc1	34.9%
Cn1c(=O)c2c(nc(Sc3ncccn3)n2Cc2ccccc2Cl)n(C)c1=O	26.6%
Oc1oc(-c2ccccc2)nc1C=Nc1cccc2ccccc12	32.5%
CCCCC(CC(O)COCCC)c1n[nH]c(=S)n1-c1ccccc1 (configuration not stated)	42%
COc1ccc(C)cc1NC(=O)c1ccc(OC(F)F)cc1	66.2% (active)
CN1CCN(C2=C(Cl)C(=O)C(c3cnc(N4CCCCC4)s3)=C(Cl)C2=O)CC1	41.3%
CCOc1ccc(C(=O)C(CCC(CN(C)C)C(=O)c2ccc(OCC)cc2)CN(C)C)cc1 (configuration not stated)	63.5% (active)
Cc1c(-c2ccccc2)[n+](=O)c2c(n1[O-])CCC2	-7.75%
COc1cc(NC(=O)c2cccs2)cc(OC)c1	82% (active)
NC(=S)N/N=C/c1coc2c(ccc3ccccc32)c1=O	58% (active)
CC(C)CC(=O)c1c[nH]c(C(=O)NCc2cccs2)c1	38.2%
COc1ccc(CCNC(=O)C2CCN(S(=O)(=O)c3ccc(Cl)cc3)CC2)cc1OC	23.4%
Cc1nnc(-c2ccccc2)o1	39.7%
CCOC(=O)C1CCCCN1Cc1ccc(F)c(Br)c1 (configuration not stated)	40.2%
CN1CCN(C(=O)CSc2nc3c(c(=O)n(C)c(=O)n3C)n2C)CC1	31.1%
CCOc1nnc(C)c2c(C)n(-c3cccc(Cl)c3)nc12	28.1%
COc1ccc(CNCCSc2nnnn2C)cc1OC	40.2%
CCCCCCNc1nc(NCc2ccco2)nc(OCC)n1	56.7% (active)
COC(=O)C1=C(C)NC(C)=C(C(=O)OC)C1c1ccc(OC(=O)c2oc3ccccc3c2C)c(OC)c1	25.6%
COc1cc(/C=C2\SC(=Nc3ccc(F)cc3)N(c3ccc(F)cc3)C2=O)ccc1OCC(=O)O	31.9%
CN(C)c1ccc(/C=N/NC(=O)c2nnn(-c3nonc3N)c2CN(C)c2ccccc2)cc1	20.1%
COc1ccc(C(=O)c2c(C(F)(F)F)oc3c2C(=O)c2ccccc2C3=O)cc1	20.5%
CN(C)c1ccc(NC(=O)COC(=O)c2cc(Cl)ccc2[N+](=O)[O-])cc1	68% (active)

Structure (SMILES)	inhibition
CC(C)(C)C(=O)NC1CCN(S(=O)(=O)c2ccc(C(F)(F)F)cc2)CC1	23.1%
CCOC(=O)C[N+](CC)(CC)CC#Cc1ccccc1	5.45%
Brc1ccc(C=Nc2ccc(Nc3ccccc3)cc2)s1	56.1% (active)
O=C(OC1CCOC1=O)c1cc(-c2ccc(Br)cc2)nc2ccccc12 (configuration not stated)	46.6%
Cc1ccccc1OCCCSc1nc2ccccc2[nH]1	75% (active)
COc1ccc(OCCCC(=O)NCC(C)C)cc1	39.5%
Cc1cccc(/C=N/n2c(-c3cc(-c4ccccc4)n[nH]3)n[nH]c2=S)c1	53.3% (active)
COc1ccc(CC2(C)OC(c3ccc(C)cc3)=NN2C(C)=O)cc1 (configuration not stated)	59% (active)
CSCc1ccc(C(=O)Nc2cc(C)cc(C)c2)cc1	82.3% (active)
O=C1S/C(=C\c2ccc(N3CCOCC3)o2)C(=O)N1c1ccccc1	56.8% (active)
C=C(C)C(=O)Nc1cccc(C(C)=O)c1	38.2%
CCCCCCOc1ccc(-c2ccc(C#N)cn2)cc1	37.6%
Brc1cccc(OCCN2CCCCC2)c1	49.1%
CCCN(Cc1nc(-c2ccc(Cl)cc2)no1)CC1CCCO1 (configuration not stated)	54.2% (active)
CC(C)Cn1c(CN(Cc2ccccc2)Cc2ccccc2)nc2c1c(=O)n(C)c(=O)n2C	35.6%
Cc1ccc(S(=O)(=O)NCC(=O)N(CC(=O)NC(C)(C)C)Cc2cccs2)cc1	34.8%
Cc1ccc2c(Cl)c(C)c(N3CCCCC3)nc2n1	74.8% (active)
c1ccc(CC2CCN(c3nnnn3-c3ccccc3)CC2)cc1	39.6%
CCCc1ccc(-c2c(C)sc(N)c2C#N)cc1	51.2% (active)
CCCCOC(=O)Oc1ccc2c(=O)c(Oc3cc(C)cc(C)c3)coc2c1	54.9% (active)
O=C(Nc1ccc(Br)c(Cl)c1)C1CC1	51% (active)
Cc1cc(N2C(=O)C=CC2=O)c([N+](=O)[O-])cc1C	3%
O=C1C(Nc2ccccc2)=C/C(=N/S(=O)(=O)c2cccs2)c2ccccc21	89.7% (active)
Cc1ccc(/C=C/C(=O)NCc2ccc3c(c2)OCO3)o1	42.4%
